From PubChem BioAssay (NCI)
About 79,000 compounds went through this panel and 15% of them were active in at least one assay; those are over-represented in the sample as a whole. A number with no mark means an inactive call. Calls of active or inactive are those of the source. Cut-off read from the data, not from the text of the source: active = growth inhibition above about 70%; inactive = the rest.

Tests used:
[1] = NCI Yeast Anticancer Drug Screen. Data for the rad50 strain (AID 155);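 note: 0% = growth of vehicle-only cultures of the same strain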; conditions: S. cerevisiae rad50 strain growth inhibition, stronger effect = higher value
How it was run: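 Growth of the mutant yeast was measured after compound exposure and referenced to vehicle-treated cultures.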

[2] = NCI Yeast Anticancer Drug Screen. Data for the mec2-1 strain (AID 157); conditions: S. cerevisiae mec2-1 strain, stronger effect = higher value
How it was run: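 Compounds were applied to mec2-1 yeast cells. Their growth was then compared with that of vehicle-treated cultures to give growth inhibition.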

[3] = NCI Yeast Anticancer Drug Screen. Data for the sgs1 mgt1 strain (AID 161);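 note: 0% = growth of cultures given vehicle only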; conditions: S. cerevisiae sgs1 mgt1 strain, stronger effect = higher value
How it was run: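 This yeast growth screen uses a strain with defined DNA-repair lesions; compound-treated growth is compared with vehicle-treated growth.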

[4] = NCI Yeast Anticancer Drug Screen. Data for the cln2 rad14 strain (AID 165);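 note: 0% = growth equal to vehicle treated cultures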; conditions: S. cerevisiae cln2 rad14 strain, stronger effect = higher value
How it was run: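 Strain: cln2 rad14 yeast, altered in cell cycle control and DNA damage repair. Read-out: growth inhibition vs vehicle.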

[5] = NCI Yeast Anticancer Drug Screen. Data for the bub3 strain (AID 167); conditions: S. cerevisiae bub3 mutant strain, stronger effect = higher value
How it was run: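 Whole-cell yeast assay. The mutant strain was incubated with compounds, and growth inhibition was determined by comparison with vehicle-treated cells.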

[6] = NCI Yeast Anticancer Drug Screen. Data for the mlh1 rad18 strain (AID 175); conditions: S. cerevisiae mlh1 rad18 strain growth inhibition, stronger effect = higher value
How it was run: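 A repair-deficient yeast strain is exposed to test compound, and growth is scored relative to vehicle-treated controls.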

[7] = at 5.0 µM (retest, dose inferred, filed as 0.5)
[8] = at 50.0 µM (retest, dose inferred, filed as 5.0)

O=C1C=CC(=O)N1C1CCCCCCCCCCC1
growth inhibition [1, 7]: 32%
growth inhibition [1, 8]: 66%
growth inhibition ([1]; at 50.0 µM): 83.5% (active)
growth inhibition [2, 7]: 46%
growth inhibition [2, 8]: 58%
growth inhibition ([2]; at 50.0 µM): 86% (active)
growth inhibition [3, 7]: 44%
growth inhibition [3, 8]: 98% (active)
growth inhibition [4, 7]: 56%
growth inhibition [4, 8]: 98% (active)
growth inhibition [5, 7]: 71% (active)
growth inhibition [5, 8]: 97% (active)
growth inhibition [6, 7]: 30%
growth inhibition [6, 8]: 61%
growth inhibition ([6]; at 50.0 µM): 79.4% (active)

CC1=NN(c2ccccc2)C(=O)C1(Br)Br
growth inhibition [1, 7]: 37%
growth inhibition [1, 8]: 64%
growth inhibition ([1]; at 50.0 µM): 92.7% (active)
growth inhibition [2, 7]: 44%
growth inhibition [2, 8]: 71% (active)
growth inhibition ([2]; at 50.0 µM): 94% (active)
growth inhibition [3, 7]: 23%
growth inhibition [3, 8]: 99% (active)
growth inhibition [4, 7]: 43%
growth inhibition [4, 8]: 99% (active)
growth inhibition [5, 7]: 49%
growth inhibition [5, 8]: 98% (active)
growth inhibition [6, 7]: 32%
growth inhibition [6, 8]: 58%
growth inhibition ([6]; at 50.0 µM): 93.3% (active)

Oc1ccc2ccccc2c1N=Nc1nccs1
growth inhibition [1, 7]: 27%
growth inhibition [1, 8]: 69%
growth inhibition ([1]; at 50.0 µM): 82.8% (active)
growth inhibition [2, 7]: 51%
growth inhibition [2, 8]: 92% (active)
growth inhibition ([2]; at 50.0 µM): 91.1% (active)
growth inhibition [3, 7]: 98% (active)
growth inhibition [3, 8]: 90% (active)
growth inhibition [4, 7]: 74% (active)
growth inhibition [4, 8]: 86% (active)
growth inhibition [5, 7]: 96% (active)
growth inhibition [5, 8]: 85% (active)
growth inhibition [6, 7]: 36%
growth inhibition [6, 8]: 77% (active)
growth inhibition ([6]; at 50.0 µM): 77.8% (active)

CC1=CC[C@@H]2[C@@H](CC[C@@]2(C)O)C(C)(C)[C@H]1CC[C@@H]1[C@@]2(C)CC[C@@H](O)C(C)(C)O[C@@H]2CC[C@]1(C)O
growth inhibition [1, 7]: 12%
growth inhibition [1, 8]: 39%
growth inhibition ([1]; at 50.0 µM): 62.9%
growth inhibition [2, 7]: -8%
growth inhibition [2, 8]: 19%
growth inhibition ([2]; at 50.0 µM): 38%
growth inhibition [3, 7]: 4%
growth inhibition [3, 8]: 70% (active)
growth inhibition ([3]; at 50.0 µM): 77.5% (active)
growth inhibition [5, 7]: 17%
growth inhibition [5, 8]: 33%
growth inhibition ([5]; at 50.0 µM): 45.8%
growth inhibition [6, 7]: -2%
growth inhibition [6, 8]: 20%
growth inhibition ([6]; at 50.0 µM): 12.6%

C=[CH][Sn]([CH]=C)([O]c1cccc2cccnc12)[O]c1cccc2cccnc12
growth inhibition [1, 7]: 27%
growth inhibition [1, 8]: 36%
growth inhibition ([1]; at 50.0 µM): 87.3% (active)
growth inhibition [2, 7]: 25%
growth inhibition [2, 8]: 34%
growth inhibition ([2]; at 50.0 µM): 92.7% (active)
growth inhibition [3, 7]: 91% (active)
growth inhibition [3, 8]: 98% (active)
growth inhibition ([3]; at 50.0 µM): 82.8% (active)
growth inhibition [5, 7]: 87% (active)
growth inhibition [5, 8]: 98% (active)
growth inhibition ([5]; at 50.0 µM): 89.8% (active)
growth inhibition [6, 7]: 30%
growth inhibition [6, 8]: 60%
growth inhibition ([6]; at 50.0 µM): 87.7% (active)

S=c1sc2ccccc2n1CCNc1ccccc1
growth inhibition [1, 7]: 8%
growth inhibition [1, 8]: 90% (active)
growth inhibition [2, 7]: -3%
growth inhibition [2, 8]: 73% (active)
growth inhibition [3, 7]: 4%
growth inhibition [3, 8]: 98% (active)
growth inhibition [4, 7]: 7%
growth inhibition [4, 8]: 25%
growth inhibition [5, 7]: 6%
growth inhibition [5, 8]: 92% (active)
growth inhibition [6, 7]: -10%
growth inhibition [6, 8]: 64%

COc1ccc2c(c1)C(OC)C1c3c(cc4c(c3-2)OCO4)CCN1C (stereo not given)
growth inhibition [1, 7]: 24%
growth inhibition [1, 8]: 52%
growth inhibition ([1]; at 50.0 µM): -23.1%
growth inhibition [3, 7]: 12%
growth inhibition [3, 8]: 28%
growth inhibition ([3]; at 50.0 µM): -8.75%
growth inhibition [4, 7]: 22%
growth inhibition [4, 8]: 28%
growth inhibition ([4]; at 50.0 µM): -1.45%
growth inhibition [5, 7]: 28%
growth inhibition [5, 8]: 35%
growth inhibition ([5]; at 50.0 µM): -6.05%
growth inhibition [6, 7]: 35%
growth inhibition [6, 8]: 53%
growth inhibition ([6]; at 50.0 µM): 78.3% (active)

CC1OC(OC2C(OC3CCC4(C)C(CCC5(C)C4CC=C4C6CC(C)(C)CCC6(C(=O)O)CCC45C)C3(C)CO)OCC(O)C2O)C(O)C(O)C1O (stereo not given)
growth inhibition [1, 7]: 94% (active)
growth inhibition [1, 8]: 99% (active)
growth inhibition ([1]; at 50.0 µM): 89.5% (active)
growth inhibition [2, 7]: 87% (active)
growth inhibition [2, 8]: 100% (active)
growth inhibition ([2]; at 50.0 µM): 89.8% (active)
growth inhibition [4, 7]: 89% (active)
growth inhibition [4, 8]: 98% (active)
growth inhibition ([4]; at 50.0 µM): 88.5% (active)
growth inhibition [5, 7]: 97% (active)
growth inhibition [5, 8]: 99% (active)
growth inhibition ([5]; at 50.0 µM): 87.7% (active)
growth inhibition [6, 7]: 93% (active)
growth inhibition [6, 8]: 98% (active)
growth inhibition ([6]; at 50.0 µM): 88.2% (active)

COC(=O)c1ccc(Cl)c(NN)c1
growth inhibition [1, 7]: 49%
growth inhibition [1, 8]: 66%
growth inhibition ([1]; at 50.0 µM): 90.4% (active)
growth inhibition [2, 7]: 29%
growth inhibition [2, 8]: 59%
growth inhibition ([2]; at 50.0 µM): 92.8% (active)
growth inhibition [3, 7]: 86% (active)
growth inhibition [3, 8]: 98% (active)
growth inhibition [4, 7]: 61%
growth inhibition [4, 8]: 99% (active)
growth inhibition [5, 7]: 93% (active)
growth inhibition [5, 8]: 99% (active)
growth inhibition [6, 7]: 38%
growth inhibition [6, 8]: 42%
growth inhibition ([6]; at 50.0 µM): 88.7% (active)

O=C1CSC(=S)N1Cc1cccnc1
growth inhibition [1, 7]: 1%
growth inhibition [1, 8]: 19%
growth inhibition ([1]; at 50.0 µM): 45.4%
growth inhibition [3, 7]: 6%
growth inhibition [3, 8]: 24%
growth inhibition ([3]; at 50.0 µM): 42.9%
growth inhibition [4, 7]: 32%
growth inhibition [4, 8]: 33%
growth inhibition ([4]; at 50.0 µM): 1.95%
growth inhibition [5, 7]: -22%
growth inhibition [5, 8]: 48%
growth inhibition ([5]; at 50.0 µM): 61.8%
growth inhibition [6, 7]: -4%
growth inhibition [6, 8]: 72% (active)
growth inhibition ([6]; at 50.0 µM): 54.9%

N#Cc1ccc(Br)cc1[N+](=O)[O-]
growth inhibition [1, 7]: 45%
growth inhibition [1, 8]: 64%
growth inhibition ([1]; at 50.0 µM): 91.2% (active)
growth inhibition [2, 7]: 41%
growth inhibition [2, 8]: 63%
growth inhibition ([2]; at 50.0 µM): 93.2% (active)
growth inhibition [3, 7]: 74% (active)
growth inhibition [3, 8]: 100% (active)
growth inhibition [4, 7]: 90% (active)
growth inhibition [4, 8]: 100% (active)
growth inhibition [6, 7]: 33%
growth inhibition [6, 8]: 61%
growth inhibition ([6]; at 50.0 µM): 92% (active)

O=[N+]([O-])/C(=C/c1ccccc1)c1ccccc1
growth inhibition [1, 7]: 99% (active)
growth inhibition [1, 8]: 99% (active)
growth inhibition ([1]; at 50.0 µM): 99.6% (active)
growth inhibition [2, 7]: 100% (active)
growth inhibition [2, 8]: 99% (active)
growth inhibition ([2]; at 50.0 µM): 99.7% (active)
growth inhibition [4, 7]: 99% (active)
growth inhibition [4, 8]: 99% (active)
growth inhibition ([4]; at 50.0 µM): 98.7% (active)
growth inhibition [5, 7]: 100% (active)
growth inhibition [5, 8]: 99% (active)
growth inhibition ([5]; at 50.0 µM): 99.5% (active)
growth inhibition [6, 7]: 99% (active)
growth inhibition [6, 8]: 99% (active)
growth inhibition ([6]; at 50.0 µM): 99.5% (active)
